Measured values reported in PubChem BioAssay (NCATS).
Unmarked numbers belong to inactive results. Results filed as inconclusive are left out. Where a call stands in place of a potency, no number is given. Active and inactive are the calls of the source. Unless noted, calls come from the whole dose curve; as a rule, active = well fitted curve in the direction sought with a large enough effect; inconclusive = small, poorly fitted or top-dose-only effect, or another doubt; inactive = no such curve, though single readings can be large; an effect the other way counts as inactive or inconclusive.

Assays:
[1] = target: Mitogen-activated protein kinase 10 (Mus musculus) (UniProt Q61831); assay: JNK3 AlphaScreen Assay (AID 530; active = well fitted curve in either direction with a large enough effect, not every such curve was filed as active;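 note: kinase came from lysate of stimulated human HepG2 cells; signal reports phosphorylation of biotinylated GST-cJun 1-79 at Ser73 with 10 µM ATP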); conditions: JNK3 lysate, c-Jun phosphorylation; series mostly up to 57.1 µM
In short: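 Pre-activated (IL-1β/TNFα) JNK3 in HepG2 lysates phosphorylates biotin-GST-cJun(1-79), 10 uM ATP; anti-phospho-cJun(Ser73) AlphaScreen read at room temperature, pH 7.6 Tris buffer. Compounds pre-incubated 15 min as titrations.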

[2] = target: Calcium and integrin-binding protein 1 (Homo sapiens) (UniProt Q99828); assay: Primary qHTS for Identification of Calcium Integrin Binding Protein 1 (CIB1) Competitor (AID 1508620); conditions: CIB1-GST / FITC-alphaIIb peptide fluorescence polarization; series mostly up to 114 µM;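 note: GST tagged CIB1 binding a fluorescein labelled alphaIIb integrin peptide tracer; top concentration of the series differs between compounds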
In short: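 Fluorescence polarization competition: GST-tagged CIB1 (1 uM final) preincubated with compound 15 min at room temperature, then FITC-labelled alphaIIb peptide (100 nM final) added. After 15 min at room temperature, polarization read at Ex 480/Em 540.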

[3] = target: Glucocorticoid receptor (Homo sapiens) (UniProt P04150); assay: GR-GFP Redistribution (AID 450;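 active = compounds whose dose series gives a full or clear partial fitted curve of increased nuclear translocation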; note: potency is the fitted concentration of half-maximal effect); conditions: U2OS GR-GFP nuclear translocation, laser cytometry, 2 h
[4] = target: 3',5'-cyclic-AMP phosphodiesterase 4B (Homo sapiens) (UniProt Q07343); assay: qHTS Assay for Inhibitors of PDE-IV (AID 607; active = well fitted activation curve with a large enough effect in the main read-out, with a control signal flat, not every such curve was filed as active); conditions: HEK293 ACTOne CNG channel cells, membrane potential fluorescence; series mostly up to 22.9 µM
In short: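 Live HEK293 cells with a modified cyclic nucleotide-gated (CNG) channel report intracellular cAMP via membrane-potential dye fluorescence (ex 535/em 590 nm). Endogenous PDE-IV was targeted. Compounds were tested at up to 22.9 uM final; RO 20-1724 100 uM served as control.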

[5] = target: Guanine nucleotide-binding protein G(i) subunit alpha-1 (Homo sapiens) (UniProt P63096); assay: qHTS Assay for Inhibitors of RGS12 GoLoco Motif Activity (Green Fluorophore) (AID 879); conditions: Galphai1/FITC-RGS12 GoLoco peptide, fluorescence polarization; series mostly up to 57.1 µM;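 note: negative values mean loss of peptide binding seen as reduced polarization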
In short: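 Fluorescence polarization assay: 50 nM Gαi1 with 10 nM FITC-labeled RGS12 GoLoco peptide in 10 mM Tris pH 7.5, 150 mM NaCl, 0.1 mM GDP, 0.05% NP40, 10 min at room temperature with compound.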

[6] = target: Muscarinic acetylcholine receptor M1 (Rattus norvegicus) (UniProt P08482); assay: qHTS Assay for Antagonists of Acetylcholine Muscarinic M1 Receptor: Measurement of IP-One Response (AID 944); conditions: CHO-M1 cells, IP-One HTRF, antagonist mode; series mostly up to 46.1 µM; note: nearly all actives have a fitted effect of over 75% in size
In short: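 M1-CHO (rat), 2000 cells/well, overnight recovery; cpd 10 min; carbachol EC80 (200 nM), 30 min, HEPES buffer + 50 mM LiCl pH 7.4; IP-One HTRF, Ex 337, Em 620/665 nm.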

[7] = target: Pyruvate kinase (Leishmania mexicana) (UniProt Q27686); assay: qHTS Validation Assay for Inhibitors of Leishmania Mexicana Pyruvate Kinase (AID 945); conditions: purified L. mexicana pyruvate kinase, enzyme activity, E451W mutant enzyme; series mostly up to 57.5 µM
In short: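 Mutant LmPYK (E451W), 0.2 nM, plus 0.5 mM PEP and 0.1 mM ADP in 50 mM imidazole pH 7.2 containing 0.01% Tween 20 and 0.05% BSA. Incubated 1 h at room temperature; luminescence via PKLight, normalized to DMSO.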

[8] = target: Alpha-galactosidase A (Homo sapiens) (UniProt P06280); assay: Counterscreen for Glucocerebrosidase Inhibitors: qHTS Assay for Human alpha-Galactosidase at pH 4.5 (AID 992); conditions: purified enzyme, fluorogenic substrate; series mostly up to 76.9 µM
In short: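 Read-out is 4-methylumbelliferone fluorescence (365 nm excitation, 440 nm emission) after a pH 10 NaOH/glycine stop. Reactions held 2 nM enzyme and 80 uM substrate at pH 4.5 for 20 min at room temperature.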

[9] = target: alpha-glucosidase (Oryza sativa, rice) (UniProt Q653V4); assay: Counterscreen for Glucocerebrosidase Inhibitors: qHTS Assay for Rice alpha-Glucosidase at pH 5.0 (AID 997); conditions: rice alpha-glucosidase enzyme activity; series mostly up to 76.9 µM
In short: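 Rice alpha-glucosidase (4 nM final) with 400 uM 4-methylumbelliferyl-alpha-D-glucopyranoside in citrate buffer pH 5.0, 20 min at room temperature, stopped at pH 10; fluorescence 365/440 nm, compounds 0.7 nM–77 uM, AC50 from Hill fits.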

[10] = target: Cytochrome P450 3A4 (Homo sapiens) (UniProt P08684); assay: qHTS Assay for Inhibitors and Substrates of Cytochrome P450 3A4 (AID 884); conditions: recombinant CYP3A4, Luciferin-PPXE luminescence; series mostly up to 57.1 µM; note: nearly all actives have a fitted effect of over 50% in size; note: potency is the fitted concentration of half-maximal effect
In short: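 20 nM human CYP3A4 with 25 uM Luciferin-PPXE (at KM) in 200 mM KPO4, preincubated 10 min with compound; NADPH regeneration started a 60 min RT reaction. Luciferin detected by luminescence, normalized to 57 uM ketoconazole as full inhibition.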

[11] = target: Cytochrome P450 3A4 (Homo sapiens) (UniProt P08684); assay: qHTS Assay for Activators of Cytochrome P450 3A4 (AID 885); conditions: recombinant CYP3A4, Luciferin-PPXE luminescence, 60 min; series mostly up to 57.1 µM; note: nearly all actives have a fitted effect of over 65% in size; note: potency is the fitted concentration of half-maximal effect
In short: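 Quantitative HTS format: compounds preincubated with 20nM human CYP3A4 and Luciferin-PPXE substrate at KM, reaction started by NADPH regeneration, stopped after 60 min, luciferase luminescence read 20 min later.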

[12] = Confirmation and Secondary Assay for Modulators of Hemoglobin Beta Chain Splicing at IVS2 654 locus (AID 910); conditions: HeLa EGFP-654 splicing reporter, GFP fluorescence, 48 h; series mostly up to 46.1 µM;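 note: HeLa cells stably carrying EGFP split by mutant beta-globin IVS2-654 intron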
In short: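 HeLa cells stably expressing EGFP interrupted by β-globin IVS2-654 intron, seeded overnight in Opti-MEM/2% FCS, then treated 2 days at 37 °C. Restored splicing read as total peak GFP intensity per well by laser scanning cytometry (488 nm excitation, 500–520 nm emission); 500 nM antisense PNA as control.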

[13] = Confirmation and Secondary Assay for Modulators of Hemoglobin Beta Chain Splicing at IVS2 705 locus (AID 930); conditions: HeLa EGFP-705 splicing reporter, GFP fluorescence, 48 h; series mostly up to 46.1 µM;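 note: HeLa cells stably expressing the EGFP-705 splicing reporter; GFP fluorescence per well restored by corrected splicing of the IVS2-705 intron in EGFP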
In short: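 Stable HeLa line with EGFP disrupted by mutant beta-globin intron 2 (705). Overnight attachment, then 2 days of compound at 37C, 5% CO2. Signal: peak GFP intensity summed over objects 5-250 µm.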

[14] = target: Cytochrome P450 2D6 (Homo sapiens) (UniProt P10635); assay: Cytochrome P450 family 2 subfamily D member 6 (CYP2D6) small molecule antagonists: luciferase biochemical (cell-free) qHTS assay (AID 1645840; active = well fitted curve in the direction sought with a large enough effect in the repeat runs; an effect the other way counts as inactive or inconclusive; note: potency is the fitted concentration of half-maximal effect; nearly all actives have a fitted effect of over 55% in size); conditions: P450-Glo CYP2D6 enzyme, luciferin luminescence, 1 h; series mostly up to 57.4 µM
In short: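 P450-Glo luminescent screen: recombinant CYP2D6 enzyme–proluciferin substrate mix preincubated with compound 10 min at room temperature, then NADPH regeneration added for 1 h at room temperature. Detection reagent added for 20 min; luciferin light read as relative luminescence units.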

[15] = target: Cytochrome P450 2C9 (Homo sapiens) (UniProt P11712); assay: Cytochrome P450 family 2 subfamily C member 9 (CYP2C9) small molecule antagonists: luciferase biochemical (cell-free) qHTS assay (AID 1645842; active = well fitted curve in the direction sought with a large enough effect in the repeat runs; an effect the other way counts as inactive or inconclusive; note: potency is the fitted concentration of half-maximal effect; nearly all actives have a fitted effect of over 55% in size); conditions: P450-Glo CYP2C9 enzyme assay, luciferin luminescence; series mostly up to 57.4 µM
In short: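 Luminescence, after 20 min with luciferin detection reagent, reflected CYP2C9 turnover during a 1 h NADPH-driven reaction at 37C. Enzyme-substrate mix contained 0.4% bovine serum albumin and was preincubated with compound 10 min at room temperature.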

[16] = target: Rap guanine nucleotide exchange factor 3 (Homo sapiens) (UniProt O95398); assay: Confirmatory qHTS for antagonist of cAMP-regulated guanine nucleotide exchange factor 3 (EPAC1) (AID 1645880); conditions: EPAC1 Rap1B-BODIPY-GDP exchange, fluorescence; series mostly up to 115 µM; note: nearly all actives have a fitted effect of over 55% in size; note: potency is the fitted concentration of half-maximal effect
In short: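 Nucleotide exchange uses 100 nM EPAC1, 250 nM RAP1B-BODIPY-GDP and 50 uM GDP, with compounds in a concentration-titration series. After 5 min at room temperature, fluorescence (480 nm ex/540 nm em) is read every 5 min for 30 min. Data are normalized to control ATA and DMSO.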

[17] = target: Rap guanine nucleotide exchange factor 4 (Homo sapiens) (UniProt Q8WZA2); assay: Confirmatory qHTS for antagonist of cAMP-regulated guanine nucleotide exchange factor 4 (EPAC2) (AID 1645885); conditions: EPAC2 Rap1B-BODIPY-GDP exchange fluorescence, biochemical; series mostly up to 114 µM; note: nearly all actives have a fitted effect of over 25% in size
[18] = target: Rap guanine nucleotide exchange factor 3 (Homo sapiens) (UniProt O95398); assay: Counterscreen qHTS for antagonist of cAMP-regulated guanine nucleotide exchange factor 3 (EPAC1) (AID 1645888); conditions: Rap1B-BODIPY-GDP nucleotide exchange, fluorescence; series mostly up to 154 µM;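 note: fluorescence loss as bound BODIPY-GDP is released from Rap1B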
In short: (§1)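 Rap1B–BODIPY-GDP (250 nM) with 50 uM GDP; compounds pin-transferred to 9.74 nM–152 uM final (activator) or from 7.32 nM upwards (inhibitor). Fluorescence Ex/Em 480/540 nm read at 5 and 30 min, then after adding cAMP or buffer, at room temperature.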

[19] = target: Rap guanine nucleotide exchange factor 3 (Homo sapiens) (UniProt O95398); assay: Counterscreen qHTS for agonist of cAMP-regulated guanine nucleotide exchange factor 3 (EPAC1) (AID 1645889); conditions: EPAC1 Rap1B-BODIPY-GDP exchange, fluorescence; series mostly up to 154 µM; note: nearly all actives have a fitted effect of over 40% in size; note: potency is the fitted concentration of half-maximal effect
In short: as §1

[20] = target: Cytochrome P450 1A2 (Homo sapiens) (UniProt P05177); assay: p450-cyp1a2 (AID 410; calls by dose curve; note: potency is the fitted concentration of half-maximal effect); conditions: recombinant CYP1A2, luciferin-ME demethylation, luminescence; series mostly up to 57 µM
In short: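 Luminescent readout of luciferin formed from Luciferin-ME by human CYP1A2; data normalized against complete inhibition by 57 uM furafylline. Enzyme 20nM, substrate 100uM at Km, 100mM KPO4 buffer, 60 min reaction at room temperature.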

Sequence of 3',5'-cyclic-AMP phosphodiesterase 4B (Homo sapiens) (Q07343 whole entry, looked up): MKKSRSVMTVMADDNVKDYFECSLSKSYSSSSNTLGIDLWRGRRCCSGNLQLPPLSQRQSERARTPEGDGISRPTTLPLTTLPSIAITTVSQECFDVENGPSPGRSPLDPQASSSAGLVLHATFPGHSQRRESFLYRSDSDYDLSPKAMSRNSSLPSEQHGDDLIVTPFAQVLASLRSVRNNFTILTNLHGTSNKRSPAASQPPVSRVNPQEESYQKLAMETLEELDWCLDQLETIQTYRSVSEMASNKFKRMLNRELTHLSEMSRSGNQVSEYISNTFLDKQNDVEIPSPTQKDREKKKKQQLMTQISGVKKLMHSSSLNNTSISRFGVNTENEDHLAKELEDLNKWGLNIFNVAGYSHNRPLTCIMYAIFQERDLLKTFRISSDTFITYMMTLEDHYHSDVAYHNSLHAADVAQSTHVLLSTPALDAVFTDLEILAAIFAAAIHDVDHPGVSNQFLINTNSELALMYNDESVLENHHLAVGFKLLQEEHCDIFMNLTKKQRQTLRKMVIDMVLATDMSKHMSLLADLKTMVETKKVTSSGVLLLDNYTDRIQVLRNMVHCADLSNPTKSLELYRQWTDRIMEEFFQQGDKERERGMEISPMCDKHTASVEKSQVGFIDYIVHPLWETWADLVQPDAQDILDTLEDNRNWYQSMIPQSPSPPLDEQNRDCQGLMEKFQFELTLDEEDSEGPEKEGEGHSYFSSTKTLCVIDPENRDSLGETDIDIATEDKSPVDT
Sequence of Glucocorticoid receptor (Homo sapiens) (P04150 whole entry, looked up): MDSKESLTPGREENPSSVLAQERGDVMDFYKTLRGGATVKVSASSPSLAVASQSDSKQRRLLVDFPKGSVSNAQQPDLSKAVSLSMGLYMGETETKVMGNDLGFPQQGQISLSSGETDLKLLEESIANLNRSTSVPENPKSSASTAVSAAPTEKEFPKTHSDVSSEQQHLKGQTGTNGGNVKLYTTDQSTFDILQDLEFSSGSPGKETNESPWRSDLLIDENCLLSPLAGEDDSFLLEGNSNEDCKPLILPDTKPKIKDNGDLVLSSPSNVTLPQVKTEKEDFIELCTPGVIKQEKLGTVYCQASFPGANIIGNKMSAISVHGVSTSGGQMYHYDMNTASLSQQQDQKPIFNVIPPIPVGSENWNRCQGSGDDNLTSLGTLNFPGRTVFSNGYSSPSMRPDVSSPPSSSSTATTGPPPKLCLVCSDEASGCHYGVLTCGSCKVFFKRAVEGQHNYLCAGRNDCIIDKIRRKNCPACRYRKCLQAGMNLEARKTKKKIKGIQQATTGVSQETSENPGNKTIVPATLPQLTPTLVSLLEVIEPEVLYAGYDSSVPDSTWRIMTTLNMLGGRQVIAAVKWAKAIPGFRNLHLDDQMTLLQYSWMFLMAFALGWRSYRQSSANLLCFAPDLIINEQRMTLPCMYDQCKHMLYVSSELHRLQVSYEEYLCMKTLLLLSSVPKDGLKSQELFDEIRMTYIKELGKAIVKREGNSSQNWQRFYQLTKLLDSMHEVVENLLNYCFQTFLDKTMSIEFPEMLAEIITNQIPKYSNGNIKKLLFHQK
Sequence of Cytochrome P450 3A4 (Homo sapiens) (P08684 whole entry, looked up): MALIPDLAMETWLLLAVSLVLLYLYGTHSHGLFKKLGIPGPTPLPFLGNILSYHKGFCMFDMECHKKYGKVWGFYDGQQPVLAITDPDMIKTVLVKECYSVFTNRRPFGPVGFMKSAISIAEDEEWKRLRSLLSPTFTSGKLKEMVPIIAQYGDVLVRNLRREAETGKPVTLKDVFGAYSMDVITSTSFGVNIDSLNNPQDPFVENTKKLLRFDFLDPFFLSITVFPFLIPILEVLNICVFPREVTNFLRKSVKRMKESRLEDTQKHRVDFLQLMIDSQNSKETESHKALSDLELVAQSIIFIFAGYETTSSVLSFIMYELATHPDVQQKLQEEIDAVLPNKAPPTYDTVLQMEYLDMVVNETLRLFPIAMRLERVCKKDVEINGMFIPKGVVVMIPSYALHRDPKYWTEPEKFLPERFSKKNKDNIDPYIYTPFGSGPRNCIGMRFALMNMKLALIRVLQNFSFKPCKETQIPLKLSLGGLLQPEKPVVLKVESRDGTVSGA
Sequence of Rap guanine nucleotide exchange factor 4 (Homo sapiens) (Q8WZA2 whole entry, looked up): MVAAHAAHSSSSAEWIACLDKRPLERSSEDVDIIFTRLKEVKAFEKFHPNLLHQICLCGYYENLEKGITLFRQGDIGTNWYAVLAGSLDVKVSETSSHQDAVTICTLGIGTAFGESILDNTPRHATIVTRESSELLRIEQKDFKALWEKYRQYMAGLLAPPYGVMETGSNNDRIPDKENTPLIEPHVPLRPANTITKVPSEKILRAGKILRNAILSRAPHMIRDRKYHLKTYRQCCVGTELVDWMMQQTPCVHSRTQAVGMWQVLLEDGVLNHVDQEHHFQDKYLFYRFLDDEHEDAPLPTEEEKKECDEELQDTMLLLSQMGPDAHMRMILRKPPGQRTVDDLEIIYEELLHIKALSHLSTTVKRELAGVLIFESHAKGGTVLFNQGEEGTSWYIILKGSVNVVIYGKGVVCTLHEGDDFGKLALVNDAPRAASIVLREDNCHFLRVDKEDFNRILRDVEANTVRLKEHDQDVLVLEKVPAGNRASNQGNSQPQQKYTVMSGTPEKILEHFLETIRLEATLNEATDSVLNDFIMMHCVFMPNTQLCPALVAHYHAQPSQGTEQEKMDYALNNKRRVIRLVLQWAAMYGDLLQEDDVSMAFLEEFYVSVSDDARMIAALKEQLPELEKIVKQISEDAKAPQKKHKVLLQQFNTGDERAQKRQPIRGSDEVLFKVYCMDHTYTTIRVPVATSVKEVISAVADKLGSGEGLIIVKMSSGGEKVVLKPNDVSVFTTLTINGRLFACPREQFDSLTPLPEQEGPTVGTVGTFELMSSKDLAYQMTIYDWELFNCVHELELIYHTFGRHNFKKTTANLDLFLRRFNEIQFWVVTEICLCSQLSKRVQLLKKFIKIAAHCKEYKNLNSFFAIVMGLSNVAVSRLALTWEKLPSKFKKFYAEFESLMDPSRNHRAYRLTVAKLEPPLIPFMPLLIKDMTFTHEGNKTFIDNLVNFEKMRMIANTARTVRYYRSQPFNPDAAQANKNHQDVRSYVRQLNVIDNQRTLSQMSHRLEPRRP
Sequence of Rap guanine nucleotide exchange factor 3 (Homo sapiens) (O95398 whole entry, looked up): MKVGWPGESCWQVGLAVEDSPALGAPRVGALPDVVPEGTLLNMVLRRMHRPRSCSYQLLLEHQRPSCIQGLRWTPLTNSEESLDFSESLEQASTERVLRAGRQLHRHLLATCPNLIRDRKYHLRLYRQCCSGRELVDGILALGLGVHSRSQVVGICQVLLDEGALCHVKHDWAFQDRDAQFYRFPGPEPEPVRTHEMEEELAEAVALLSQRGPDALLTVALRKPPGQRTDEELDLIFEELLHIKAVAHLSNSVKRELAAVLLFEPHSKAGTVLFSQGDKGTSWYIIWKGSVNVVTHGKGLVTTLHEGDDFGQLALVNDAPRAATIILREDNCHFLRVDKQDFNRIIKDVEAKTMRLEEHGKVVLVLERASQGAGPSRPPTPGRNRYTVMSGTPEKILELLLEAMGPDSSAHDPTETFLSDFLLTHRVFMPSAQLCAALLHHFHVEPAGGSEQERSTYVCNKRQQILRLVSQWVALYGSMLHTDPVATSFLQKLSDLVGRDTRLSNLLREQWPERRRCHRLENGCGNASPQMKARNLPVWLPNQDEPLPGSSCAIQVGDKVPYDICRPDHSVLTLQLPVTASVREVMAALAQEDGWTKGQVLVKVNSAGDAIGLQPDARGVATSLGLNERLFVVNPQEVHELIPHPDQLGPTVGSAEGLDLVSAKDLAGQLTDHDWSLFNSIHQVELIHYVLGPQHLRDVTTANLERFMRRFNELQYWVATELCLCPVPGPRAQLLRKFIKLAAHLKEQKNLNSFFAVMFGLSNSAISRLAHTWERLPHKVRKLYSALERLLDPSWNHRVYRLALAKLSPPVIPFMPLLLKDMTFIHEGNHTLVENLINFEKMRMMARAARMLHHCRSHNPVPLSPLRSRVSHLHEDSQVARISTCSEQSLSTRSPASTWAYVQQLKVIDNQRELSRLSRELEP
Sequence of Muscarinic acetylcholine receptor M1 (Rattus norvegicus) (P08482 whole entry, looked up): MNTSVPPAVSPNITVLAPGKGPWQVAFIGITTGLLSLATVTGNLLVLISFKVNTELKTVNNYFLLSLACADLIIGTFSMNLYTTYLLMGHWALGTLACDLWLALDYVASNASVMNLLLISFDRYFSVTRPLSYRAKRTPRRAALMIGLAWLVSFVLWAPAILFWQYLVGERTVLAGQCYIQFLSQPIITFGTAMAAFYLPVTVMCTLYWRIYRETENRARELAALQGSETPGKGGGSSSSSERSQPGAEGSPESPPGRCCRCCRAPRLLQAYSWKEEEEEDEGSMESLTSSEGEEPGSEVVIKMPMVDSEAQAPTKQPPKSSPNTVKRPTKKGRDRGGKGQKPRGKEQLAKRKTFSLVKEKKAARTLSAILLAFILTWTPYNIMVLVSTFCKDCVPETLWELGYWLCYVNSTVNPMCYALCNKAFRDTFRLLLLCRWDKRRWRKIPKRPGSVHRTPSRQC
Sequence of Cytochrome P450 2C9 (Homo sapiens) (P11712 whole entry, looked up): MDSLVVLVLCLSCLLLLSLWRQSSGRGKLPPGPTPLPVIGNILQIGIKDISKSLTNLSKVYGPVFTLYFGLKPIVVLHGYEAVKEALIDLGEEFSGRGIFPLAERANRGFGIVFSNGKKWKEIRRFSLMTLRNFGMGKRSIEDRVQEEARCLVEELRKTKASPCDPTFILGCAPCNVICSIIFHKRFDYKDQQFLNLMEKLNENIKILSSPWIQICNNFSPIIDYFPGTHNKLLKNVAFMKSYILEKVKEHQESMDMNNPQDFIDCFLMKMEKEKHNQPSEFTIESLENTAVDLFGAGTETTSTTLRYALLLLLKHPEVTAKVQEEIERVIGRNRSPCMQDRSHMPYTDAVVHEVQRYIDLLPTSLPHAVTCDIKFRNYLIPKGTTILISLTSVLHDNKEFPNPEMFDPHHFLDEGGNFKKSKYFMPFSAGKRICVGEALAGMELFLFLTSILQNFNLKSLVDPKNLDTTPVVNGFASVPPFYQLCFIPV

N[C@H](C(=O)O)[C@@H]1[C@@H](C(=O)O)C1(F)F
Potency [1]: inactive

COc1ccc2c(c1)Oc1nc(-c3ccc(C)s3)nc(SCC(=O)Nc3cccc(C(=O)O)c3)c1C2
outcome [2]: inactive

COc1cc2c(cc1OC)-c1cc3nc4ccccc4nc3n1C(C)(C)C2
Potency [3]: > 46 µM
Potency [4]: inactive

CNc1ncnc2c1ncn2[C@H]1C[C@H](OP(=O)(O)O)[C@H](COP(=O)(O)O)O1
Potency [3]: > 46 µM
Potency [1]: inactive

C[C@@H]1CNCCN1S(=O)(=O)c1cccc2cnccc12
Potency [1]: inactive
Potency [4]: inactive
outcome [5]: inactive
Potency [6]: inactive
Potency [7]: inactive
outcome [8]: inactive
outcome [9]: inactive

CC(C)Oc1cccc(-n2c(CCc3c[nH]c4ccc(Br)cc34)nc3ccccc3c2=O)c1
Potency [3]: > 46 µM
Potency [1]: inactive
Potency [10]: 3.98 µM (active)
Potency [11]: inactive

O=C(O)COc1cccc(-c2ocnc2-c2nc(-c3ccccc3)c(-c3ccccc3)o2)c1
Potency [3]: > 46 µM
Potency [1]: inactive
Potency [4]: inactive

COc1ccccc1CC(=N)N1C[C@@H]2C(=O)CCC(c3ccccc3)(c3ccccc3)[C@@H]2C1
Potency [3]: > 46 µM
Potency [1]: inactive
Potency [10]: 3.16 µM (active)
Potency [11]: inactive

O=C(/C=C\c1ccc(O)c(O)c1)O[C@@H](Cc1ccc(O)c(O)c1)C(=O)O
Potency [3]: > 46 µM

Cc1c(C2CCN(CCc3ccccc3)CC2)noc1-c1ccc(Cl)cc1
Potency [3]: > 46 µM
Potency [1]: inactive
Potency [10]: inactive
Potency [11]: 15.8 µM (active)

O=C1c2ccc(O)c(O)c2C(=O)c2c(O)ccc(O)c21
outcome [12]: inactive
outcome [13]: inactive
Potency [14]: 21.3 µM (active)
Potency [15]: 19 µM (active)

O=C(O)c1ccccc1-c1c2cc(I)c(=O)c(I)c-2oc2c(I)c(O)c(I)cc12
Potency [16]: inactive
activity change, negative = inhibition [17]: 12.6% [at 12.7 µM]
activity change, negative = inhibition [18]: 212% [at 30.8 µM]
Potency [19]: 7.08 µM (active)

O=C(Nc1cc(C(=O)Nc2ccc(S(=O)(=O)O)cc2S(=O)(=O)O)cc(C(=O)Nc2ccc(S(=O)(=O)O)cc2S(=O)(=O)O)c1)Nc1cc(C(=O)Nc2ccc(S(=O)(=O)O)cc2S(=O)(=O)O)cc(C(=O)Nc2ccc(S(=O)(=O)O)cc2S(=O)(=O)O)c1
Potency [20]: 31.6 µM (active)
Potency [3]: > 46 µM
Potency [4]: inactive
outcome [5]: inactive
Potency [11]: inactive
Potency [6]: inactive
Potency [7]: inactive
outcome [8]: inactive
outcome [9]: inactive

O=C(O)c1nc2cc(Cl)c(Cl)cc2[nH]c1=O
Potency [10]: inactive
outcome [12]: inactive
outcome [13]: inactive

O=C(Nc1ccccc1C(=O)OCc1cc(=O)n2c3c(sc2n1)CCCC3)c1ccc(F)cc1
Potency [16]: inactive
activity change, negative = inhibition [17]: -5.61% [at 12.7 µM]
outcome [18]: inactive

O=C(Nc1ccc(C(=O)Nc2ccc(C(=O)Nc3ccc(S(=O)(=O)O)c4cc(S(=O)(=O)O)cc(S(=O)(=O)O)c34)cc2)cc1)Nc1ccc(C(=O)Nc2ccc(C(=O)Nc3ccc(S(=O)(=O)O)c4cc(S(=O)(=O)O)cc(S(=O)(=O)O)c34)cc2)cc1
Potency [20]: 31.6 µM (active)
Potency [3]: > 46 µM

COc1ccc(NS(=O)(=O)c2ccc3c(c2)[C@H]2C=CC[C@H]2[C@@H](c2ccc(C(=O)O)cc2)N3)cc1
Potency [16]: 19 µM (active)
Potency [17]: inactive
outcome [18]: inactive
Potency [19]: inactive

O=C(CCCCCCC(=O)Nc1ccc(C2OC(CSc3nc(-c4ccccc4)c(-c4ccccc4)o3)CC(c3ccc(CO)cc3)O2)cc1)NO (configuration not stated)
outcome [2]: inactive

Cc1ccc(Nc2nnc(-c3ccc(C)c(S(=O)(=O)NCc4nc5ccccc5[nH]4)c3)c3ccccc23)cc1
Potency [14]: 6.01 µM (active)
Potency [15]: 5.35 µM (active)

COc1cc(/C=C/C(=O)O)ccc1O
Potency [10]: inactive
outcome [12]: inactive
outcome [13]: inactive

O=C(OC1Cc2c(O)cc(O)cc2OC1c1cc(O)c(O)c(O)c1-c1c(C2Oc3cc(O)cc(O)c3CC2OC(=O)c2cc(O)c(O)c(O)c2)cc(O)c(O)c1O)c1cc(O)c(O)c(O)c1 (configuration not stated)
Potency [10]: inactive
outcome [12]: inactive
outcome [13]: inactive
